# Screens from PubChem BioAssay.
# FECH block: inhibitors of human ferrochelatase, primary screen, biochemical, purified FECH, Ni-mesoporphyrin absorbance; Ni-mesoporphyrin absorbance 550 nm; Ferrochelatase, mitochondrial (Homo sapiens), P22830; calls only at 10 µM (by protocol); 20,000 compounds, 3.3% hits;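 active means enzyme reaction rate more than 3 SD below the solvent-only control wells on the same plate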;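 further: lower slope than DMSO wells means FECH inhibition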
# Target sequence (P22830 whole entry, looked up): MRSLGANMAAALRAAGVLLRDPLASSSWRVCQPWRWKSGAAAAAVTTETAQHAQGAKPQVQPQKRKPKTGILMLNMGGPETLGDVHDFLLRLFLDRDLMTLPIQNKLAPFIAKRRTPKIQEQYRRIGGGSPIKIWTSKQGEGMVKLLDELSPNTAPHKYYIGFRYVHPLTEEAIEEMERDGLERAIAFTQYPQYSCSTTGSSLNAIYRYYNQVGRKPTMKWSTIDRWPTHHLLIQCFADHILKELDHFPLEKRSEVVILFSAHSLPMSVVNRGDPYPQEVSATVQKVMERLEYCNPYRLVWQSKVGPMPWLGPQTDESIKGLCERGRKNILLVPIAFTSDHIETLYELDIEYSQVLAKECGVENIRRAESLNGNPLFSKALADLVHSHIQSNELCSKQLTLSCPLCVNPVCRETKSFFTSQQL
# The depositor's hits bear a star; i = inactive; + = active, no number. Shown is part of a subset that was picked to be rich in hits.
SMILES,FECH block
CCOc1ccc(C(=O)Nc2ccc(Nc3nc(C)cc(N4CCCC4)n3)cc2)cc1OCC,i
Cc1ccc(NCc2cc(=O)n3[nH]c(NCc4ccc(F)cc4)nc3n2)cc1,i
O=C(CN1CCCN(Cc2cccc(Cl)c2)S1(=O)=O)Nc1ccc2c(c1)OCO2,i
Cc1ccc(NS(=O)(=O)c2ccc(N)c(S(N)(=O)=O)c2)cc1,+
CC(C)(C)CNC(=O)c1nc[nH]c1C(=O)NCC(C)(C)C,i
COc1ccccc1C(=O)Nc1cccc(OCc2cc(=O)n3cc(Cl)ccc3n2)c1,+
O=C(NC(c1ccccc1)c1ccccc1)c1nc[nH]c1C(=O)NCc1ccccn1,+
Cn1ccc2c(-c3ccc4nc(CO)[nH]c4c3)ccnc21,i
COc1ccc(CNc2nc3nc(CNc4ccccc4OC)cc(=O)n3[nH]2)cc1,+
CC(C)CCNC(=O)c1nc[nH]c1C(=O)NCC1CC1,i
Cc1cc(C)c(NC(=O)CN2CCN(Cc3ccccc3Cl)S2(=O)=O)c(C)c1,i
COc1ccc(OCc2nc(C(=O)N3CC4(C)CN(C)CC(C)(C3)C4)co2)cc1,+
COCC(C)N(Cc1ccccc1OC)C(=O)c1cnn2ccccc12 (stereo not drawn),i
CC(C)C1CN(c2ncccc2C(=O)N2CCCCC2)CCCN1CC1CC1 (stereo not drawn),i
CCn1c(CNS(=O)(=O)c2ccc(OC)cc2)nc2cccnc21,i
Cc1ccc(C2=CC(c3ccccc3Cl)n3nc(NC(=O)c4ccccc4)nc3N2)cc1 (stereo not drawn),i
CCOC(=O)N1CCC(NC(c2cccnc2)c2ccc(C)c(C)c2)CC1 (stereo not drawn),i
O=c1cc(CNc2ccccc2F)nc2nc(NCc3ccccc3)[nH]n12,i
CCCn1cnc2nc(CSc3ccccc3NC(=O)c3ccco3)cc(=O)n21,+
Cc1cccc(C)c1NC(=O)CSCc1nc(-c2ccccc2)no1,i
CN1CCN(Cc2cc(=O)n3[nH]c(-c4ccc(C(C)(C)C)cc4)nc3n2)CC1,i
Cc1ccc(S(=O)(=O)NCCn2c(C(F)(F)F)nc3cccnc32)cc1,i
Cc1cccc(-c2nc3nc(CN4CCCCC4C)cc(=O)n3[nH]2)c1 (stereo not drawn),+
CCN(c1nc2nc(C)c(Cl)c(C)n2n1)S(=O)(=O)c1ccc(Cl)cc1,i
Cc1noc(C)c1C(=O)N1CC[C@@H](c2ccc3ccccc3c2)[C@H](O)C1,i
SMILES,FECH block
CCOc1ccc(CNC(=O)COc2nc(CC)nc3onc(-c4ccc(F)cc4)c23)cc1,i
Cc1ccccc1-c1nc2nc(CNc3cccc(Cl)c3)cc(=O)n2[nH]1,i
Cc1ccc(-n2c(CN3CCN(S(=O)(=O)c4cccc5nsnc45)CC3)nc3cccnc32)cc1,i
CC(=O)c1ccc(NC(=O)c2nc3ccccc3n(C)c2=O)cc1,i
Cc1ccc(S(=O)(=O)N2CCN(c3cc(-c4ccccc4C)ncn3)CC2)cc1C,i
CCc1c(C)nc2ncnn2c1Sc1ccc(NC(=O)Nc2ccsc2C(=O)OC)cc1,+
Cc1ncc(-c2c(-c3ccccc3)ncn2CCCOc2cccnc2)[nH]1,i
O=c1cc(CNc2cccc(Cl)c2)nc2nc(NCc3ccc(F)cc3)[nH]n12,i
Cc1cccc(NC(=O)CN2CCN(Cc3ccc(F)cc3)S2(=O)=O)c1,i
CCc1ccc(C2=C(C)C(=O)N(CC(=O)Nc3cc(C)ccc3OC)S2(=O)=O)cc1,i
CCOc1ccc(CC(=O)Nc2cc(C)nn2-c2ncnc3c2cnn3-c2ccc(Cl)cc2)cc1,+
COc1ccccc1C(=O)N(Cc1nc2nc(C)cc(C)n2n1)c1ccc(Cl)cc1,i
COc1ccccc1NCc1cc(=O)n2[nH]c(-c3ccccc3C)nc2n1,i
COc1ccc(-c2ncc3c(=O)n(Cc4ccccc4Cl)c(=O)n(C)c3n2)cc1,i
CCN1C(SCC(=O)Nc2cc(C)ccc2OC)=NS(=O)(=O)c2ccccc21,+
CCC(Oc1ccccc1)C(=O)Nc1ccc(C)c(OCc2cc(=O)n3cccc(C)c3n2)c1 (stereo not drawn),i
O=C1CN(Cc2ccc(F)cc2)S(=O)(=O)c2ccccc2N1Cc1ccc(Cl)cc1,i
Cc1nc2nc[nH]n2c(=O)c1NC(=O)Nc1cccc(C(F)(F)F)c1,i
Cc1nsc(NC(=O)N2CCC(CN)CC2)n1,i
CCOc1ccc(NC(=O)c2ccc(CNc3nc4nc(C)cc(=O)n4[nH]3)cc2)cc1,i
CCn1nc(C(=O)O)c2c1CCN(C(=O)C(c1cccnc1)N1CCCC1)C2 (stereo not drawn),i
COCCc1noc(C2CCCCN2CC(=O)Nc2ccc(C)c(C)c2)n1 (stereo not drawn),i
CCCc1cc(=O)n2[nH]c(CNc3cccc(Cl)c3C)nc2n1,+
O=C1CN(Cc2ccccc2Cl)S(=O)(=O)c2ccccc2N1Cc1ccc(Cl)cc1,i
CCCCCN(C)C(=O)c1[nH]cnc1C(=O)NCc1ccccc1,i
SMILES,FECH block
CCc1c(C)nc2ncnn2c1Sc1ccccc1NC(=O)c1cccc(F)c1,i
O=C(CCC(=O)N1CCc2cc(S(=O)(=O)N3CCCCCC3)ccc21)N1CCCCCC1,i
Cc1cc(C)n2nc(CN(C(=O)CC(C)C)c3cccc(Cl)c3)nc2n1,i
O=C1CN(Cc2ccc(F)cc2)S(=O)(=O)c2ccccc2N1Cc1ccccc1,i
COc1ccccc1OC1CN(C(=O)c2occc2C)C1,i
Cn1ncc(N2CCC(CNC(=O)c3n[nH]c4c3CCC4)C2)cc1=O (stereo not drawn),i
O=C(c1ccc[nH]1)N1CCCC(N2CCN(c3ccccc3F)CC2)C1 (stereo not drawn),i
Cc1ccc(NC(=O)CN2CCN(Cc3ccccc3)S2(=O)=O)cc1C,i
COCCCn1ccnc1-c1ccc(C)c2ncccc12,i
Cc1ccc(S(=O)(=O)NCCn2c(C(F)(F)F)nc3cccnc32)c(C)c1,+
COc1cccc(F)c1-c1c(-c2ccccc2)ncn1CCc1cc(=O)[nH]cn1,i
Cc1cc(C)cc(NC(=O)CN2C(=O)CN(C)C(=O)c3ccccc32)c1,i
CCOC(=O)c1c(NC(=O)c2ccc(Cl)s2)sc2c1CCN(C(C)C)C2,i
Cc1nc(CN(C)Cc2cccc(C(=O)Nc3cccnc3)c2)cs1,i
Cc1cccc(Nc2nc(NCC(C)O)nc3c2cnn3-c2ccccc2)c1 (stereo not drawn),i
CCOc1ccc(C(=O)NCc2nc3cccnc3n2Cc2ccc(C)cc2)cc1,i
Cc1cc(Cl)ccc1Nc1c(-c2ccc3c(c2)CCCC3)c(=O)c1=O,i
CCCC(=O)Nc1cc(C)nn1-c1ncnc2c1cnn2-c1cccc(Cl)c1,i
CCCCOc1ccc(S(=O)(=O)N2CCN(c3nc(C)cc(N4CCCCC4)n3)CC2)cc1,i
CCn1nc(C)c(CNC2CCc3ccc(OC)cc3C2)c1C (stereo not drawn),i
O=C(Nc1nc2n(n1)C(c1ccc(Cl)cc1)C=C(c1ccccc1)N2)c1ccc(Cl)cc1 (stereo not drawn),i
O=C(NCCN1CCCc2ccccc21)C1CCCN1c1nnc(N2CCCC2=O)s1 (stereo not drawn),i
CCCc1c(C)nc2ncnn2c1Sc1ccc(NC(=O)c2ccc(C)cc2)cc1,i
Cc1cc(N2CCN(c3ccccc3O)CC2)nc(N2CCOCC2)n1,i
COCc1cc(CN(C)c2cc(C(C)C)nc(C)n2)[nH]n1,i
